Measurements as given in PubChem BioAssay AID1159580 (chemical genetic matrix, 2015).
Where “and” joins values, the source holds several entries; their conditions need not be identical. Equal entries are not always repeated. Hit rate of the full screen: of about 5,500 compounds, about 2,000 (36%) were called active. Roughly 18% stayed inconclusive and do not appear here. No stated cut-off is given here; in the data, active means normalized growth mostly below about 0.91 (no sharp cut-off); inconclusive means no clear call, values can overlap the other calls; inactive means mostly above about 0.92. The list shows a part of the results.

Experiment: chemical genetic growth profiling, strain panel (AID 1159580);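 further: tested at 20 µM; growth read once vehicle control cultures reached saturation at 30 °C; 1 = growth at the plate median or of vehicle wells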
Conditions: S. cerevisiae deletion strains, growth OD

Measured: normalized growth

COC1=CC(C)[C@@H]2C[C@H]3OC(=O)C[C@H]4C(C)=C(OC)C(=O)C([C@@]34C)[C@@]2(C)C1=O (some centres undefined)
inactive: locus YAL021C, strain ccr4, stronger effect = lower value 0.997 | locus YAL026C, strain drs2, stronger effect = lower value 0.979 | locus YAL030W, strain snc1, stronger effect = lower value 0.988 | locus YBL061C, strain skt5, stronger effect = lower value 0.987 | locus YBR009C, strain hhf1, stronger effect = lower value 0.962 | locus YBR021W, strain FUR4, stronger effect = lower value 0.994 | locus YBR023C, strain chs3, stronger effect = lower value 0.978 | locus YBR171W, strain sec66, stronger effect = lower value 0.977 | locus YBR229C, strain ROT2, stronger effect = lower value 1.01 | locus YBR231C, strain swc5, stronger effect = lower value 0.988 | locus YBR279W, strain paf1, stronger effect = lower value 0.985 | locus YCL011C, strain gbp2, stronger effect = lower value 0.977 | locus YCL016C, strain dcc1, stronger effect = lower value 0.981 | locus YCL029C, strain bik1, stronger effect = lower value 1.02 | locus YCL061C, strain MRC1, stronger effect = lower value 0.99 | locus YCL069W, strain vba3, stronger effect = lower value 0.981 | locus YCR088W, strain abp1, stronger effect = lower value 0.978 | locus YDL005C, strain med2, stronger effect = lower value 0.975 | locus YDL035C, strain GPR1, stronger effect = lower value 1.01 | locus YDL040C, strain nat1, stronger effect = lower value 0.981 | locus YDL074C, strain BRE1, stronger effect = lower value 1.03 | locus YDL101C, strain DUN1, stronger effect = lower value 1.01 | locus YDL185W, strain tfp1, stronger effect = lower value 1.02 | locus YDL192W, strain arf1, stronger effect = lower value 1.02 | locus YDR001C, strain nth1, stronger effect = lower value 0.976 | locus YDR069C, strain doa4, stronger effect = lower value 0.984 | locus YDR101C, strain arx1, stronger effect = lower value 1.02 | locus YDR137W, strain rgp1, stronger effect = lower value 1 | locus YDR159W, strain sac3, stronger effect = lower value 0.988 | locus YDR162C, strain NBP2, stronger effect = lower value 1.03 | locus YDR195W, strain ref2 0.966 | locus YDR297W, strain sur2, stronger effect = lower value 0.978 | locus YDR318W, strain mcm21, stronger effect = lower value 1 | locus YDR334W, strain swr1, stronger effect = lower value 0.971 | locus YDR335W, strain msn5, stronger effect = lower value 0.986 | locus YDR388W, stronger effect = lower value 1 | locus YDR392W, strain spt3, stronger effect = lower value 0.88 | locus YDR502C, strain sam2, stronger effect = lower value 1.01 | locus YEL003W, strain gim4, stronger effect = lower value 0.975 | locus YEL037C, strain rad23, stronger effect = lower value 0.972 | locus YEL061C, strain CIN8 (second series), stronger effect = lower value 0.965 | locus YEL061C, strain CIN8, stronger effect = lower value 1.01 | locus YER015W, strain faa2, stronger effect = lower value 0.983 | locus YER016W, strain bim1, stronger effect = lower value 0.973 | locus YER110C, stronger effect = lower value 1.01 | locus YER111C, strain swi4, stronger effect = lower value 0.972 | locus YER155C, strain BEM2 (second series), stronger effect = lower value 0.978 | locus YER155C, strain BEM2, stronger effect = lower value 1 | locus YER167W, strain BCK2, stronger effect = lower value 1.01 | locus YFR010W, strain ubp6, stronger effect = lower value 0.98 | locus YGL078C, strain dbp3, stronger effect = lower value 1.02 | locus YGL086W, strain mad1, stronger effect = lower value 1.02 | locus YGL167C, strain pmr1, stronger effect = lower value 0.968 | locus YGL173C, strain kem1, stronger effect = lower value 0.973 | locus YGL227W, strain vid30, stronger effect = lower value 0.968 | locus YGL240W, strain doc1, stronger effect = lower value 0.972 | locus YGL248W, strain PDE1, stronger effect = lower value 1.03 | locus YGL253W, strain hxk2, stronger effect = lower value 0.983 | locus YGR078C, strain PAC10, stronger effect = lower value 1.04 | locus YGR135W, strain pre9, stronger effect = lower value 1.02 | locus YGR229C, strain SMI1, stronger effect = lower value 1.03 | locus YGR252W, strain gcn5, stronger effect = lower value 1.04 | locus YHR013C, strain ard1, stronger effect = lower value 0.926 | locus YHR027C, strain rpn1, stronger effect = lower value 0.989 | locus YHR030C, strain SLT2, stronger effect = lower value 1.01 and 1.04 | locus YHR079C, strain IRE1 (second series), stronger effect = lower value 1.01 | locus YHR079C, strain IRE1, stronger effect = lower value 1.01 | locus YHR094C, strain hxt1, stronger effect = lower value 1.03 | locus YHR129C, strain ARP1, stronger effect = lower value 1.01 | locus YHR142W, strain chs7, stronger effect = lower value 0.981 | locus YHR200W, strain rpn10, stronger effect = lower value 1.01 | locus YIL066C, strain RNR3, stronger effect = lower value 1.02 | locus YIL073C, strain SPO22, stronger effect = lower value 1.06 | locus YIL125W, strain kgd1, stronger effect = lower value 1.01 | locus YIR030C, strain dcg1, stronger effect = lower value 1.02 | locus YJL092W, strain hpr5, stronger effect = lower value 0.975 | locus YJL095W, strain BCK1 (second series), stronger effect = lower value 0.98 | locus YJL095W, strain BCK1, stronger effect = lower value 1.05 and 1.02 | locus YJL115W, strain asf1, stronger effect = lower value 0.978 | locus YJL129C, strain trk1, stronger effect = lower value 0.971 | locus YJL134W, strain LCB3, stronger effect = lower value 1.01 | locus YJL154C, strain vps35, stronger effect = lower value 0.975 | locus YJL164C, strain tpk1, stronger effect = lower value 0.989 | locus YJL166W, strain qcr8, stronger effect = lower value 0.987 | locus YJL168C, strain set2, stronger effect = lower value 1.01 | locus YJL187C, strain SWE1 (second series), stronger effect = lower value 1.03 | locus YJL187C, strain SWE1, stronger effect = lower value 0.993 | locus YJR043C, strain POL32, stronger effect = lower value 1 | locus YJR066W, strain TOR1, stronger effect = lower value 0.993
